Values joined by “and” are separate entries in the source; they are usually repeats but may differ in a detail not shown here. Equal values may be shown once.
Assays:
Format in all cases: functional
[1] = biological target: Solute carrier family 2, facilitated glucose transporter member 1 (Homo sapiens) (UniProt P11166); test: ST_JUDE_LEISH: Cytotoxicity at 2uM final concentration against transgenic Leishmania Mexicana promastigotes LmGLUT1 that are glucose transport deficient and complemented with the human glucose transporter GLUT1. Activity is measured by DNA content using SYBR green in vitro
[2] = biological target: Hexose transporter 1 (Plasmodium falciparum) (UniProt O97467); test: ST_JUDE_LEISH: Cytotoxicity at 2uM final concentration against transgenic Leishmania Mexicana promastigotes LmPfHT that are glucose transport deficient and complemented with the Plasmodium falciparum hexose transporter. Activity is measured by DNA content using SYBR green in vitro
[3] = biological target: Glucose transporter (Leishmania mexicana) (UniProt O61059); test: ST_JUDE_LEISH: Cytotoxicity at 2uM final concentration against transgenic Leishmania Mexicana promastigotes LmGT2 that are glucose transport deficient and complemented with the L. Mexicana glucose transporter 2. Activity is measured by DNA content using SYBR green in vitro

Sequence of Solute carrier family 2, facilitated glucose transporter member 1 (Homo sapiens) (P11166 whole entry): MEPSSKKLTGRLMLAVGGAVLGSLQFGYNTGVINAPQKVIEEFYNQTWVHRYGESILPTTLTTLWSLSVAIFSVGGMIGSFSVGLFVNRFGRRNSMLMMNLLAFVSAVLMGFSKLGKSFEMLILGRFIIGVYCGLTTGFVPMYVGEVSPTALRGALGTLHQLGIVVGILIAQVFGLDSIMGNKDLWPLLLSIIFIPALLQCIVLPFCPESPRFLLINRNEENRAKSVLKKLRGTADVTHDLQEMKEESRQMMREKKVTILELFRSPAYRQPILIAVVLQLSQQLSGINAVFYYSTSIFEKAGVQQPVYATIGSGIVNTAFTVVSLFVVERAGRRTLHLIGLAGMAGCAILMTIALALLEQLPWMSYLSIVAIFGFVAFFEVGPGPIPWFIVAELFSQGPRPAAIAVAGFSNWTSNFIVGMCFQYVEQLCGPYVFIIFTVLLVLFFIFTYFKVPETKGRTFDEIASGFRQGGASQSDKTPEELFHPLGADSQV

**Q.** With CC(Cc1ccc(OCCCCOc2ccccc2)cc1)NCCCN1CCOCC1 (stereo unspecified) as the compound, how does the inhibition [1] read?
**A.** The inhibition was -1.24%.

**Q.** And the inhibition [2]?
**A.** Its inhibition is 2.33%.

**Q.** And the inhibition [3]?
**A.** The inhibition was -0.25%.

**Q.** How did the inhibition [1] turn out when CC[C@H]1CN2CC[C@H]1C[C@@H]2[C@H](O)c1ccnc2ccc(O)cc12 was run?
**A.** The inhibition was -0.84%.

**Q.** And the inhibition [2]?
**A.** The inhibition was -0.85%.

**Q.** And the inhibition [3]?
**A.** Its inhibition is 0.24%.

**Q.** CC[C@H]1CN2CCc3cc(OC)c(OC)cc3[C@@H]2C[C@@H]1C[C@H]1NCCc2c1cc(OC)c(O)c2Cl was tested. Which inhibition [1] did it give?
**A.** Its inhibition is 94.8%.

**Q.** What about the inhibition [2] of the same compound?
**A.** Its inhibition is 98.3%.

**Q.** What about the inhibition [3] of the same compound?
**A.** Its inhibition is 89.3%.

**Q.** What does the source list for C[C@@H](CC1CCCCC1)NCc1ccccc1O?
**A.** inhibition [1]: 4.7%; inhibition [2]: 11.1%; inhibition [3]: 3.31%

**Q.** Which inhibition [1] does the source give for COc1ccc(C(=O)C2CC2CN2CC=C(c3c(C)[nH]c4ccccc34)CC2)cc1 (stereo unspecified) here?
**A.** The inhibition was -1.12%.

**Q.** And the inhibition [2]?
**A.** Its inhibition is 2.52%.

**Q.** And the inhibition [3]?
**A.** Its inhibition is 3.3%.

**Q.** How did the inhibition [1] turn out when CCC1CN2CCc3cc(OC)c(OC)cc3C2CC1CC1NCCc2cc(OC)c(OC)cc21 (stereo unspecified) was run?
**A.** Its inhibition is 96.6%.

**Q.** What about the inhibition [2] of the same compound?
**A.** Its inhibition is 96%.

**Q.** And the inhibition [3]?
**A.** The inhibition was 93.1%.

**Q.** Which results are given for COc1cccc(/C=C/C(=O)NC2CCC(CN3CCC(c4c[nH]c5ccccc45)CC3)CC2)c1 (stereo unspecified)?
**A.** inhibition [1]: 2.16% and -1.74%; inhibition [2]: -0.63% and -2.74%; inhibition [3]: 3.07% and -2.7%
